Reference: the supplement of paper PMC10338343
± gives the standard deviation.

Tested on: MILI (PIWIL2) piRISC loaded with L1MC piRNA (26 nt)
Assay: pre-steady-state target cleavage rate (min^-1); guide: L1MC piRNA 5'p-UAACUAAAUACUAUGCAAGCUGUAGG; MIWI and MILI are mouse PIWI proteins and EfPiwi is from a freshwater sponge; tags in brackets are library labels; higher = faster piRNA-guided slicing of the target
Settings: auxiliary factor: none (no GTSF1)
Outline: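 In this Cleave-'n-Seq assay, uncleaved targets were sequenced and normalised to depth and to weakly complementary targets. They came from a transcribed, DNA-blocked target RNA library […] mixed with 1 nM active affinity-purified piRISC carrying one synthetic guide, with or without 500 nM GTSF1 partner protein, in HEPES–potassium acetate buffer at 33 °C for 0–8 or 0–960 min. After three trials were pooled and k3 was capped at 0.0001 min^-1, the pre-steady-state cleavage rate was obtained from a burst-and-steady-state fit.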
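Further: 1 nM active piRISC with 0.1 nM target library at 33 °C single turnover.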

Row | Sequence | pre-steady-state target cleavage rate
1 | UCCUGGAUGUCGUUGCAUAGUACUUAGUUA | 0.00463 ± 0.0029
2 | UCCUGGAUCAGCUUAGCAUAGUAUUUAGUUA | 0.00685 ± 0.0027
3 | UCCUCCUACAGGCUUGCAUAGUAUUUAGUUA | 0.00802 ± 0.0025
4 | UCCUCCUACAGCCUUGCAUAGUAUUUAGUUA | 0.0101 ± 0.0026
5 | UCCUGGAUGAGCUUGCAUAGUAUUUUGUUA | 0.00454 ± 0.0024
6 | UCCUCCUACAGCUUGCAUUGUAUAUAGUUA | 0.00393 ± 0.0025
7 | UCCUGGAUCAGCUUGCAUAGUAUUCAGUUA | 0.00376 ± 0.0025
8 | UCCUCCUACAGCUUGCAUUGUAUUUUGUUA | 0.00327 ± 0.0022
9 | UCCUGGUACAGCUUGGAUAGUAUAUAGUUA | 0.0066 ± 0.0032
10 | UCCUGCUACAGCUUGCAUUGUAUUUAGUAA | 0.00356 ± 0.002
11 | UCCUGGAUGUGCUUGCAUAGUAGUUAGUUA | 0.0055 ± 0.0027
12 | UCCUCCUACAGCUUGCAUAGUAGUUAGUUA | 0.00325 ± 0.0032
13 | UCCUGGAUGAGCUUGCAUAUUAUUUAGUUA | 0.00304 ± 0.003
14 | UCCUGGAUCAGCUUGCAUUGUAAUUAGUUA | 0.00466 ± 0.0022
15 | UCCUCCUAGAGCUUGCAUAGUAUAUAGUUA | 0.00315 ± 0.0025
16 | UCCUGGUACAGCUUGCAUAGUAUUUAGAUUA | 0.00728 ± 0.0036
17 | UCCUGGAUGAGCUUCAUAGUAUUUAGUUA | 0.00515 ± 0.002
18 | UCCUGGAUGUCGAUUGCAUAGUAUUUAGUUA | 0.00748 ± 0.0024
19 | UCCUGCUCACAGCUUGCAUAGUAUUUAGUUA | 0.0111 ± 0.0037
20 | UCCUGGAUCAGCUUGCAUAGUAUUUAGUUU [g2:g22:cont:t1U] | 0.0189 ± 0.0043

Row | Sequence | pre-steady-state target cleavage rate
21 | UCCUGGAUGUGCUUGCAUGGUAUUUAGUUA | 0.0124 ± 0.0032
22 | UCCUGGAUGAGCUUGCAUAGUAUUUACGUUA | 0.00682 ± 0.0032
23 | UCCUGGAUCACGAUGCAUAGUAUUUAGUUA | 0.00516 ± 0.0028
24 | UCCUGGUACAGGUUGCAUAGUAUUAAGUUA | 0.00893 ± 0.0037
25 | UCCUCCUUGAGCUUGCAUAGUAUUUAGUUA | 0.0051 ± 0.0021
26 | UCCUGGUACACCUAGCAUAGUAUUUAGUUA | 0.00696 ± 0.0032
27 | UCCUGGAUCACCUUGCAUAGUAAUUAGUUA | 0.00446 ± 0.0029
28 | UCCUGGAUCAGCUUGCAUAGUAUUUACAAA | 0.00255 ± 0.0024
29 | UCCUGGUACAGCUUGCAUAGUAAUUUAGUUA | 0.0129 ± 0.0045
30 | UCCUGCUUACAGCUUGCAUAGUAUUUAGUUA | 0.0088 ± 0.0032
31 | UCCUCCUACAGCUUGCAUAGUAUCUUAGUUA | 0.00811 ± 0.0026
32 | UCCUGGAUCAGCUUGCAUAGUAUGUUAGUUA | 0.00633 ± 0.0025
33 | UCCUCCUACAGCUUGCUUUGUAUUUAGUUA | 0.00401 ± 0.0023
34 | UCCUGCUUCAGCUUGCAUAGUAUUUAGUAA | 0.00397 ± 0.002
35 | UCCUGCUACAGCUUGCUUAGUUUUUAGUUA | 0.00366 ± 0.0015
36 | UCCUGGAACAACUUGCAUAGUAUUUAGUUA | 0.0104 ± 0.0027
37 | UCCUCCUACUGCUUGCAUAGUAUUAAGUUA | 0.00292 ± 0.0026
38 | UCCUGGUAAGCUUGCAUAGUAUUUAGUUA | 0.0137 ± 0.0032
39 | UCCUGCUACAGCUUCCAUUGUAUUUAGUUA | 0.00322 ± 0.0022
40 | UCCUGGAUCAGCAUGCAUAGUAUUAAGUUA | 0.00634 ± 0.0023
